Screen size: about 87,000 compounds; about 540 (0.62%) were called active. No rule for the calls is given here. For the sample, actives were picked, then their nearest neighbours and some compounds at random. Entries with a potency or affinity are not part of this list.

A short description of the assay: MT1-MMP gene expression reporter suppression – cell-based, luciferase reporter, luminescence (AID 618).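 Also: actives suppress MT1-MMP promoter-driven transcription so potencies describe inhibitors.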 Particulars: MT1-MMP promoter luciferase reporter cells.
Consider `N#Cc1c(/N=C/c2cccs2)sc2c1CCC2`, for which the result was inactive.

As for `COc1cccc(Cn2c(NCc3ccccn3)nc3c2c(=O)n(C)c(=O)n3C)c1`, the call was inactive. Regarding `COc1ccc(S(=O)(=O)Cc2ccc(C(=O)N3CCc4ccccc4C3)o2)cc1`, the compound was classed as inactive. For `CCOC(=O)c1[nH]c(C)c(C(=O)Nc2ccc(Cl)cc2)c1C` the value was “inactive”.

In the case of `COc1cccc2c1C(=O)c1c(O)c3c(c(O)c1C2=O)C[C@@](O)(C(C)=O)C[C@@H]3O[C@H]1C[C@H](N)[C@H](O)[C@H](C)O1`, the compound was called active. Turning to `Nc1ccc2oc(-c3cccc4ccccc34)nc2c1`, the compound was classed as inactive. Regarding `COC(=O)CSc1nnc(Cc2ccccc2)n1-c1ccc(C)cc1`, the call was inactive. The same measure for `NC(=O)C1CCN(C(=O)c2cc3ccccn3n2)CC1`: “inactive”; for `CCOC(=O)N1CCN(C(=O)c2ccc(N(Cc3ccc(C)cc3)S(C)(=O)=O)cc2)CC1`: “inactive”; for `COc1cccc(C(=O)Cn2c(NCCO)nc3ccccc32)c1`: “inactive”. For `O=C(Nn1cnnc1)c1cc(-c2ccccn2)nc2ccccc12`, the compound was called inactive.

`O=C(Nc1ccccc1C(=O)NCCCn1ccnc1)c1ccc(Cl)cc1Cl`: the compound was called inactive. Turning to `O=C(/C=C\Nc1cccc(F)c1)c1ccc2c(c1)OCO2`, the compound was called inactive. Consider `N#CC1=C(N)Oc2cc(N)ccc2C1c1ccc(F)cc1` (configuration not stated), for which the call was inactive. Take `Cc1cc(N)n2nc(C)c(-c3ccccc3)c2n1`: the compound was classed as inactive. As for `Cc1ccccc1/C=C1\CCCc2ccccc2C1=O`, the call was inactive.

As to `c1cc2c(cc1C1CCCCC1)c1c3n2CCCNC3CCC1` (configuration not stated), the compound was classed as active. Regarding `CCC1=C/C(=C/N(C)c2ccccc2)C(=O)S1`, the call was inactive. Turning to `COc1ncnc2sc(-c3ccccc3)cc12`, the compound was classed as inactive. Turning to `CCCCCOc1ccc(Br)cc1/C(C)=N/NC1=NCCN1`, the compound was classed as active. For the compound `O=C(Nc1ccccc1C(=O)NCCCn1ccnc1)c1ccccc1`, the compound was called inactive. For `COc1cc(C2C(C#N)=C(N)Oc3cc(N(C)C)ccc32)cc2c1OCO2` (configuration not stated) the value was “active”; for `CN1/C(=C\C(=O)C(F)F)C(C)(C)c2ccccc21`, “inactive”; for `C=CCn1c(SCc2c(C)noc2C)nc2ccccc2c1=O`, “active”. `Cc1ccc(S(=O)(=O)N(C)Cc2ccc(-c3nnc4n3CCC4)cc2)cc1`: the result was inactive. For `Cc1cc(NC(=O)CSc2nc(C(C)C)nc3sc4c(c23)CCCC4)no1`, the call was inactive.

In the case of `COc1ccc(OC)c(NC(=O)c2ccc(NS(=O)(=O)c3c(C)noc3C)cc2)c1`, the compound was called inactive. The same measure for `CCN1CCN(C(=O)c2cc3c(=O)oc4ccc(C)cc4c3s2)CC1`: “inactive”; for `Cc1cc(=O)oc2cc(OCC(=O)Nc3nnc(C(C)C)s3)ccc12`: “inactive”. For the compound `CCC1=Nc2cc(C(=O)NCCCOC)ccc2Sc2ccccc21`, the outcome was active.

Take `COc1ccc(/C=N\n2nnc3ccccc32)cc1`: the outcome was active. As for `COc1ccc(CCNC(=O)N2CCOCC2)cc1`, the call was inactive. For `Cc1ccc(S(=O)(=O)NC2=NCN(C3CCCCC3)CN2)cc1` the value was “inactive”; for `CCOc1ccccc1NC(=O)CN(c1ccc(C)cc1)S(=O)(=O)c1c(C)noc1C`, “inactive”; for `CCCCCc1ccc(-c2ccc(=O)[nH]n2)cc1`, “inactive”. For `CC(C)(C)C(=O)/C(=C\c1ccc([N+](=O)[O-])cc1)n1cncn1` the value was “active”; for `CC(C)c1ccc2oc(-c3ccc(NC(=O)c4ncn[nH]4)cc3)nc2c1`, “inactive”. For `COc1cc(C)c(-c2cc(C(=O)O)c(C)o2)cc1C(C)C` the value was “inactive”; for `COc1cccc2cc(-c3cn4ccc(C)cc4n3)c(=O)oc12`, “inactive”; for `COc1ccc(NC(=O)C(CC(C)C)NC(=O)c2ccccc2C)cn1` (configuration not stated), “inactive”.

For the compound `CN(C)C(=O)CCc1nc(-c2ccc(C(C)(C)C)cc2)no1`, the result was inactive. On to `c1ccc(Cn2c(Nn3cnnc3)nc3ccccc32)cc1`, for which the call was inactive. Regarding `Cc1ccccc1-c1nc2cc(N)ccc2o1`, the compound was called inactive. The same measure for `O=C(CSc1nnc(-c2cccs2)o1)c1cccs1`: “inactive”; for `CCOC(=O)c1sc2nc3c(cc2c1N)COC(C)(CC)C3` (configuration not stated): “inactive”; for `CC(C)(C)Nc1nc(NCc2cccnc2)nc(N2CCOCC2)n1`: “inactive”. Turning to `CN1CCC(C2(O)c3ccccc3CSc3sccc32)CC1` (configuration not stated), the compound was called inactive. As to `O=C(CCN1C(=O)C2C3C=CC(C3)C2C1=O)N1CCN(c2ccccc2Cl)CC1` (configuration not stated), the compound was called inactive. For `COc1cccc(Oc2nnnn2-c2ccccc2)c1`, the compound was called inactive. Take `CCCCOc1ccc(CN2CCCCC2)cc1`: the compound was classed as inactive. Regarding `COc1ccc(C(=O)N2CCc3cc(OC)c(OC)cc3C2)cc1OC`, the compound was called inactive. Take `COc1ccccc1N1CCN(C(=O)CN(c2cc(C)cc(C)c2)S(C)(=O)=O)CC1`: the outcome was inactive. As to `CCOc1ccccc1NC(=O)Cn1nnc(C(=O)NCc2ccco2)c1N`, the call was inactive. Regarding `COC(=O)C(C(=O)Nc1ncccn1)C1CCCCCC1` (configuration not stated), the compound was called inactive. For `Cn1c(-c2ccccc2)cnc1SCC(N)=O`, the call was inactive. On to `NC(=O)CSc1nnc2sc3ccccc3n12`, for which the outcome was inactive. Consider `Cc1cc(C)cc(C(=O)N2CC(=O)Nc3ccccc32)c1`, for which the compound was called active.

Consider `Cc1nnc(SCCn2c(N3CCN(C)CC3)nc3c2c(=O)n(C)c(=O)n3C)s1`, for which the result was inactive. The same measure for `c1ccc(-c2cc(-c3nc(-c4ccccn4)no3)c3ccccc3n2)cc1`: “inactive”; for `O=C(Nc1cccc(Cl)c1N1CCCC1)c1ccc(Br)o1`: “inactive”; for `O=C1CC(c2ccc(S(=O)(=O)N3CCCCC3)cc2)CN1` (configuration not stated): “inactive”.

Take `COc1ccc(C(=O)C(CN2CCOCC2)c2ccccc2)cc1` (configuration not stated): the compound was classed as inactive. Consider `CCC(C)(C)n1nnnc1CN1CCC(c2nc3ccc(C)cc3[nH]2)CC1`, for which the result was inactive.

Take `Cc1cc(/C=N/n2cnnc2)c(C)n1-c1ccc(OCc2ccccc2F)cc1`: the compound was classed as inactive. Consider `Cc1nc(NC2=NCN(CCN3CCOCC3)CN2)nc2c(C)cccc12`, for which the result was inactive. On to `CCOC(=O)c1ccc(NC(=O)CN2CCN(CCN=CC3=C(O)CC(C)(C)CC3=O)CC2)cc1`, for which the compound was called inactive. The same measure for `Cc1ccc(-c2nn(CC(=O)NCc3cc(-c4nn(C)c(=O)c5ccccc45)ccc3C)c(=O)c3ccccc23)cc1`: “inactive”. `C/C(=C\C(=O)c1ccc(C)cc1)Nc1cccc(O)c1`: the compound was classed as inactive. The same measure for `Cc1ccc2cc3c(N)c(C(=O)N4CCOCC4)sc3nc2c1`: “inactive”; for `CCN(CC)c1ccc(NC(=O)c2cnc3ccccn3c2=O)c(C)c1`: “inactive”. In the case of `Fc1ccc2[nH]c3c(N4CCN(c5ccccc5)CC4)ncnc3c2c1`, the outcome was inactive.

As to `CN=c1scc(C)n1/N=C/c1ccc(O)cc1`, the result was inactive.

On to `COc1ccc(OC)c2sc(NC(=O)c3ccc(Br)s3)nc12`, for which the compound was called inactive. For the compound `COC(=O)N1CC=CC1(C)C(=O)NCC1CC1` (configuration not stated), the compound was called inactive. For `O=C(NC1CC1)c1ccc(-c2nc3ccccc3s2)s1`, the call was active.

`CCc1nnc(NC(=O)c2c(OC)cccc2OC)s1`: the outcome was inactive. Consider `COc1ccc(-c2nnn(CC(=O)NCc3ccccc3)n2)cc1OC`, for which the compound was called inactive. Regarding `CCOC(=O)CSC1=C(C#N)C(c2ccccc2OC)CC(=O)N1` (configuration not stated), the compound was classed as inactive.

For `CCC(=O)c1ccccc1OCCCn1cncn1`, the compound was called inactive. `COc1ccccc1-c1cc(C(F)(F)F)nc(S(=O)(=O)CCCC(=O)O)n1`: the outcome was inactive.

Take `CC(=O)Nc1nnc(Cc2ccccc2)s1`: the outcome was inactive. On to `COc1ccc(OC)c(Nc2cc(-c3ccccc3)nc(N)n2)c1`, for which the result was active. For `Cc1cccc(C2N(c3ccc(F)cc3)C(=O)C3CCCN32)c1` (configuration not stated) the value was “inactive”; for `O=S(=O)(c1ccc(N2CCC(c3ccc(Cl)cc3)=N2)cc1)N(CCO)CCO`, “inactive”; for `CCc1ccc(-c2nc(-c3ccncc3)no2)cc1`, “inactive”. The same measure for `CCOC(=O)CSC1=C(C#N)C(c2ccc(Cl)cc2)CC(=O)N1` (configuration not stated): “inactive”.

In the case of `Cc1cc(C)n(-c2nc3c(c(=O)[nH]c(=O)n3C)n2CCc2ccccc2)n1`, the compound was called inactive. For `Cc1ccc2nc(/C(C#N)=C\c3ccc(N4CCOCC4)o3)[nH]c2c1`, the compound was classed as inactive.

In the case of `CN(C)c1nc(N)nc(-c2cccnc2)n1`, the call was inactive. With `c1ccc(-c2cn3c(n2)CCC3)cc1`, the result was inactive. In the case of `CCOc1ccc(-c2nnc(-c3cccs3)o2)cc1`, the compound was called inactive. In the case of `Cc1nc(SCC(=O)NC2CCCC2)[nH]c(=O)c1Cc1ccccc1`, the call was inactive. On to `COc1ccc(C(=O)Nc2ccc(C)cn2)c(OC)c1`, for which the call was active.

Consider `CCOC(=O)c1[nH]c(C)c(C(=O)N2CCc3ccccc32)c1C`, for which the compound was classed as active.

Take `COc1ccc(-c2noc(CCC(=O)O)n2)cc1`: the result was inactive. The same measure for `Cc1cc(NCCCN2CCOCC2)n2ncc(-c3ccccc3)c2n1`: “inactive”. With `CN1Cc2cc(C(=O)c3ccccc3O)cnc2NC1=O`, the compound was classed as inactive.

As to `COc1ccc(/C=N/n2cnnc2SCc2ccccc2)cc1`, the call was inactive.

On to `Nc1ccc(Oc2ccc([N+](=O)[O-])cc2[N+](=O)[O-])cc1`, for which the compound was called inactive. The same measure for `CCOc1ccccc1-c1nnc(SCC(=O)Nc2ccccc2)o1`: “inactive”; for `COC(=O)Nc1nc2ccc(C(=O)c3ccccc3)cc2[nH]1`: “inactive”; for `Nc1ccc2oc(-c3cc(Br)ccc3Cl)nc2c1`: “inactive”. As to `Cc1c(C(=O)N2CC(C)OC(C)C2)sc2nc(-c3ccccc3)cn12` (configuration not stated), the outcome was inactive. As to `CCn1c(C(=O)Nc2ccsc2C(=O)OC)cc2sc(Cl)cc21`, the compound was classed as inactive.

Regarding `CCCCS(=O)(=O)/C=C\C1C2C=CC(C2)C1S(=O)(=O)CCCC` (configuration not stated), the outcome was inactive. `O=C(Nc1ccc(F)cc1)c1ccccc1`: the compound was classed as inactive. In the case of `O=C(Nc1cc(C(F)(F)F)ccc1N1CCOCC1)c1c(F)c(F)c(F)c(F)c1F`, the outcome was inactive.

For `CCN1C(=O)/C(=C2\C=Cc3ccccc3N2CC)OC1=S`, the compound was called inactive. Turning to `CC1(c2ccccc2)NC(=O)N(CC(=O)N2CCOCC2)C1=O` (configuration not stated), the outcome was inactive. On to `CN1CCN(C2=C(Cl)C(=O)C(c3cnc(N4CCCCC4)s3)=C(Cl)C2=O)CC1`, for which the compound was classed as inactive. As for `COc1ccc(NC(=O)/C(Cl)=C(/Cl)S(=O)Cc2ccc(C)cc2)cn1` (configuration not stated), the outcome was active. With `CCOc1cccc(NC(=O)C2CC(=O)N(C)C2)c1` (configuration not stated), the outcome was inactive.

`COc1ccc2nc(-c3ccccc3)[nH]c2c1`: the compound was called active. `CCc1nnc2n1N=C(c1ccc(OC)cc1)CS2`: the result was inactive.

On to `Cc1c(C(=O)Nc2ccccn2)oc2ccccc12`, for which the compound was called inactive. Take `c1ccc(-c2noc(-c3ccncc3)n2)nc1`: the outcome was inactive. The same measure for `CCC1CCCCN1S(=O)(=O)c1ccc(NC(=O)CSc2ncccc2C(=O)O)cc1` (configuration not stated): “inactive”; for `Cc1ccccc1NS(=O)(=O)c1ccc(N2CCCC2=O)cc1`: “inactive”. For `CCOC(=O)CNC(=O)CSc1ncnc2c1cnn2-c1ccc(Cl)cc1` the value was “inactive”; for `COc1ccc(-c2c(C)n([O-])c(C)c(C)[n+]2=O)cc1`, “inactive”; for `CCc1nnc(NC(=O)CSc2nc3c(cc2C#N)CCCC3)s1`, “inactive”.

`CCOC(=O)c1c(C)oc2cc3c(C(=O)OCC)c(C)oc3cc12`: the compound was called inactive.

Source of the values: PubChem BioAssay AID618 (Sanford-Burnham Center for Chemical Genomics, 2007).
